Data published in article PMC5700166.
Changes are numbered by the printed parent chain.

Tests used:
Assay in all cases: protein-binding microarray (PBM); PBM: ~300 nM protein, 6 mM HEPES pH 7.8, 80 mM KCl, 0.5 mM EDTA, 0.5 mM EGTA, 6% glycerol, 35 ng/ul poly-dIdC, 1% milk, 1 h, room temperature; Ap Aiptasia and Nv Nematostella (sea anemones) / Co Capsaspora / Aq Amphimedon (sponge) / Dm Drosophila / Hu human; RHD is the Rel homology domain; high values mean tight binding
Conditions in all cases: dsDNA, one strand shown
[1] = molecular target: T1, GST-Ap-NF-kB RHD (Exaiptasia pallida (Aiptasia), UniProt A0A913YAJ5 2-422)
T1 sequence: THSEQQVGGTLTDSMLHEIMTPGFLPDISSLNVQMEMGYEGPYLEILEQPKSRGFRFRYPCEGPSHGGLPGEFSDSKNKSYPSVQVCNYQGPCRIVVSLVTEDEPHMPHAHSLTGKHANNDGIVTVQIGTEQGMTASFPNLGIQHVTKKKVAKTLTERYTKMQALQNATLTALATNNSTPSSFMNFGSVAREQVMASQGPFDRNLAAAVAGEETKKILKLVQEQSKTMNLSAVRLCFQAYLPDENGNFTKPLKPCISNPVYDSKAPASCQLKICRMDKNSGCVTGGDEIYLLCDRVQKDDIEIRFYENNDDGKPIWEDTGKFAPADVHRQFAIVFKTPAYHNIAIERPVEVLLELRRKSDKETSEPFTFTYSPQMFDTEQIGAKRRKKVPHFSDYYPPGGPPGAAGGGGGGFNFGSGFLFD

[2] = molecular target: T2, GST-Nv-NF-kB (Cys allele) (Nematostella vectensis, UniProt E5G601 2-411)
T2 sequence: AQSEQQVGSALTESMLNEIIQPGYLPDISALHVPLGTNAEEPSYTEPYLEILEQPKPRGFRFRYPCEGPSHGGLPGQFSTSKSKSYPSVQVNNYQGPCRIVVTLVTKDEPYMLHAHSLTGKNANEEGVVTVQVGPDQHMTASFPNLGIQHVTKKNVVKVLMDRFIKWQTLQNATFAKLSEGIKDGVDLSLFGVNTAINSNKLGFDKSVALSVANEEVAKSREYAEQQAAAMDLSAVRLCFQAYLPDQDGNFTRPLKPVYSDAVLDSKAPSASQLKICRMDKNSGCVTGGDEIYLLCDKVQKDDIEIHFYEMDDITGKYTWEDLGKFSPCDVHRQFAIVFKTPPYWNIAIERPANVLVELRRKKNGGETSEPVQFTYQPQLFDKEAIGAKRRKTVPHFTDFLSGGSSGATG

[3] = molecular target: T3, GST-Nv-NF-kB (Ser allele) (Nematostella vectensis, UniProt A7UNT2 2-411)
T3 sequence: T2 sequence with Q21R, C66S, S207N, E215Q, V217A, E225K, A268E, D399E

[4] = molecular target: T4, GST-Co-NF-kB (Capsaspora owczarzaki, UniProt F1ARL5 200-546)
T4 sequence: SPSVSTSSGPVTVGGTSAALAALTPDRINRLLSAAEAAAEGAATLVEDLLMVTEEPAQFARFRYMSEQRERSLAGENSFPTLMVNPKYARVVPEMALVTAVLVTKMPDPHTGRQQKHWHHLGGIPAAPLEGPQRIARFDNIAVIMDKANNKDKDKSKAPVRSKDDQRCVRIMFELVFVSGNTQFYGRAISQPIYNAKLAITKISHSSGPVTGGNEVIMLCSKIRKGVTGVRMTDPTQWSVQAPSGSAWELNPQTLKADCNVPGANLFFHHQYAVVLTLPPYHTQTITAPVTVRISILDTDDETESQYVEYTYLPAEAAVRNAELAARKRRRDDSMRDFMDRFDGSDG

[5] = molecular target: T5, GST-Aq-NF-kB (Amphimedon queenslandica, UniProt A9Y5G7 2-389)
T5 sequence: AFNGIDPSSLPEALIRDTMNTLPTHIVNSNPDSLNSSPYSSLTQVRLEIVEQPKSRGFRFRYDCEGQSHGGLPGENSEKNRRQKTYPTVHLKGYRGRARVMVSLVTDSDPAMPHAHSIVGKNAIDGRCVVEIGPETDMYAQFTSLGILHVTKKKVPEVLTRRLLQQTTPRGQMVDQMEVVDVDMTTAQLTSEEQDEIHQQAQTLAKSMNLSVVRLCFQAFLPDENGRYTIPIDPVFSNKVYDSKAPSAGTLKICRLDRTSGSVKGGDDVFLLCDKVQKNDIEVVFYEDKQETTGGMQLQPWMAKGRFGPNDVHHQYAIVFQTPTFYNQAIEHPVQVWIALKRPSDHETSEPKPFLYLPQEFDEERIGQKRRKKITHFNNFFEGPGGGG

[6] = molecular target: GST-Hu-p50 (Homo sapiens, UniProt P19838 7-356)
Chain of GST-Hu-p50 (P19838 7-356): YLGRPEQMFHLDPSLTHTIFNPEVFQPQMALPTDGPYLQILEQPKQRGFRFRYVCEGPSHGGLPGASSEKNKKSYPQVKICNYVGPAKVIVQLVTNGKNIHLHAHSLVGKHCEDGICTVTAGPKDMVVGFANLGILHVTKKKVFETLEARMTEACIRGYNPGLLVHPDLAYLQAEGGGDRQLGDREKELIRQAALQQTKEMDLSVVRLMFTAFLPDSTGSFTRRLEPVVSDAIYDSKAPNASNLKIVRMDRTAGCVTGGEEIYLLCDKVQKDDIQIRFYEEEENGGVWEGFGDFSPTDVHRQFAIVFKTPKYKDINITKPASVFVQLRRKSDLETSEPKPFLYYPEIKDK

[7] = molecular target: T6, GST-Dm-Relish (Drosophila melanogaster, UniProt Q94527 99-473)
T6 sequence: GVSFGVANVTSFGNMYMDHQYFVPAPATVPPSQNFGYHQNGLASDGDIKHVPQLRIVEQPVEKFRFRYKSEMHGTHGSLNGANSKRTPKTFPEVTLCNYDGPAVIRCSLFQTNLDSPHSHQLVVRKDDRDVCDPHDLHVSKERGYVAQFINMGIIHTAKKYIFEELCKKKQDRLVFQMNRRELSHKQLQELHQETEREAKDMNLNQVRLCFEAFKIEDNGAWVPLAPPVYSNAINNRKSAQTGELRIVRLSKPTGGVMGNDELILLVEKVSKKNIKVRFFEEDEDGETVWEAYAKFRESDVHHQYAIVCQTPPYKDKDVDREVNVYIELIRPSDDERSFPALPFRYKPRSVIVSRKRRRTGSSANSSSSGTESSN

Row | Sequence | binding signal [1] [z-score] | binding signal [2] [z-score] | binding signal [3] [z-score] | binding signal [4] [z-score] | binding signal [5] [z-score] | binding signal [6] [z-score] | binding signal [7] [z-score]
1 | CCGATTAACATCATGGGGAGGAATGATGTTAATCGGGTCTTGATTCGCTTGACGCTGCTG | 3.58 | 3.68 | 4.26 | 6.46 | 2.28 | 2.59 | 
2 | CCGATTAACATCAGGAATTCTCCTGATGTTAATCGGGTCTTGATTCGCTTGACGCTGCTG |  |  |  |  | 1.31 |  | 
3 | CCGATTAACATCAAACTGGGAAATGATGTTAATCGGGTCTTGATTCGCTTGACGCTGCTG | 1.13 | 2.35 | 1.79 | 2.64 | 1.06 | 1.62 | 
4 | CCGATTAACATCAGGAAGCTCCCTGATGTTAATCGGGTCTTGATTCGCTTGACGCTGCTG | 1.2 | 1.37 |  |  | 3.72 | 1.33 | 
5 | CCGATTAACATCAGTGGGAAAAATGATGTTAATCGGGTCTTGATTCGCTTGACGCTGCTG | 2.21 | 3.95 | 4.53 | 4.81 | 2.62 | 3.34 | 
6 | CCGATTAACATCAGAATTCTCCCTGATGTTAATCGGGTCTTGATTCGCTTGACGCTGCTG | 2.74 | 4.1 | 3.64 | 2.57 | 4.02 | 3.58 | 
7 | CCGATTAACATCAAGCATTTCCCTGATGTTAATCGGGTCTTGATTCGCTTGACGCTGCTG | 2.4 | 4.4 | 4.14 | 2.36 | 3.63 | 2.72 | 
8 | CCGATTAACATCAGGAAATTCTATGATGTTAATCGGGTCTTGATTCGCTTGACGCTGCTG |  |  |  |  | 1.08 |  | 
9 | CCGATTAACATCAAGGTGGGAATTGATGTTAATCGGGTCTTGATTCGCTTGACGCTGCTG | 1.55 | 3.21 | 2.3 | 2.52 | 1.99 | 1.71 | 
10 | CCGATTAACATCAGGCTATTCCCTGATGTTAATCGGGTCTTGATTCGCTTGACGCTGCTG | 1.73 | 2.68 | 1.67 | 1.6 | 3.74 | 1.4 | 
11 | CCGATTAACATCAATTCCCATCCTGATGTTAATCGGGTCTTGATTCGCTTGACGCTGCTG | 1.57 | 2.99 | 2.59 | 1.43 | 1.94 | 1.57 | 
12 | CCGATTAACATCAAAATTTCCAGTGATGTTAATCGGGTCTTGATTCGCTTGACGCTGCTG |  |  |  |  | 1.04 | 1.16 | 
13 | CCGATTAACATCAACGTGGGAAATGATGTTAATCGGGTCTTGATTCGCTTGACGCTGCTG | 1.56 | 2.36 | 1.77 | 2.91 | 1.71 | 1.29 | 
14 | CCGATTAACATCACGGGATTCCCTGATGTTAATCGGGTCTTGATTCGCTTGACGCTGCTG | 6.4 | 6.23 | 5.14 | 2.93 | 7.3 | 4.17 | 10.2
15 | CCGATTAACATCACCCTTTTCCCTGATGTTAATCGGGTCTTGATTCGCTTGACGCTGCTG | 2.88 | 3.25 | 5.61 | 4.6 | 2.91 | 2.59 | 1.52
16 | CCGATTAACATCAAAAATCCCCATGATGTTAATCGGGTCTTGATTCGCTTGACGCTGCTG | 9.63 | 10.8 | 11.4 | 5.31 | 7.92 | 7.94 | 9.64
17 | CCGATTAACATCAGGAACTCCCATGATGTTAATCGGGTCTTGATTCGCTTGACGCTGCTG | 2.86 | 2.53 | 1.04 | 1.08 | 3.71 | 1.95 | 4.29
18 | CCGATTAACATCAGCAAATTCCCTGATGTTAATCGGGTCTTGATTCGCTTGACGCTGCTG | 3.17 | 5.15 | 5.81 | 2.77 | 4.34 | 4.19 | 4.19
19 | CCGATTAACATCAAGTACGGGAATGATGTTAATCGGGTCTTGATTCGCTTGACGCTGCTG | 1.11 | 2.04 | 1.41 | 2.85 | 3.24 | 1.22 | 
20 | CCGATTAACATCAGGGAATATACTGATGTTAATCGGGTCTTGATTCGCTTGACGCTGCTG | 3.5 | 3.81 | 4.1 | 3.18 | 4.33 | 2.3 | 4.01
21 | CCGATTAACATCAGGGAAACAAATGATGTTAATCGGGTCTTGATTCGCTTGACGCTGCTG | 1.7 | 3.05 | 3.17 | 4.61 | 3.12 | 1.97 | 
22 | CCGATTAACATCAACGGTGGGAATGATGTTAATCGGGTCTTGATTCGCTTGACGCTGCTG | 1.12 | 1.46 | 1.15 | 2.19 | 2.42 | 1.41 | 
23 | CCGATTAACATCAATAAAACCCCTGATGTTAATCGGGTCTTGATTCGCTTGACGCTGCTG | 5.73 | 5.27 | 5.34 | 2.26 | 5.25 | 6.19 | 7.35
